Laboratory results from the supplement of paper PMC11417369.
Whole data set: some 25,000 sequences, median “ln(normalized median fluorescence intensity)” near 7.1, cut for the highest 2% near 10. Shown is part of a subset that was picked to be rich in the highest values.

system: PfSIP2 AP2 domain 1 (GST-tagged); experiment: gcPBM binding intensity (ln(normalized median fluorescence intensity)); higher = stronger DNA binding
Method in brief: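 After 1 h on an Agilent 4 × 180k array of primer-extended double-stranded 36-bp intergenic genomic probes and negative controls, bound GST-tagged P. falciparum DNA-binding domains were detected with Alexa488 anti-GST antibody and scanned at 488 nm. The domains had been expressed in E. coli, and binding took place in 1× PBS with 1% milk, 0.2 mg/ml BSA, 0.5% salmon testes DNA and 0.03% Triton X-100. Binding intensity is the highest Masliner-normalised natural-log median intensity across replicate spots of either probe orientation.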

Row | Sequence | gcPBM binding intensity (ln)
1 | TTTATTTTTTACCAAGTGCAATATATTATAATAATA | 7.77
2 | TATATATATATATGTGGTACATAAAATTATTATTTT [XGTACX_site4554] | 9.55
3 | AGGTGTCATAGATGCACACAAAAGTAACACGCACCT [CACACA_site4418] | 9.65
4 | TATTGTATATAATAAACACACAATATTAAAAATATA [CACACA_site1057] | 6.8
5 | ATTTTTTTTTTTTTTTTGGGGGGGTATACTTTTAAA [CACACA_negctrl_site1020] | 10.7
6 | CCATATAATATGAACAGTACACACAAAATAAATTCG [XGTACX_site7590] | 7.08
7 | ATATTATATTGGATGTTGCACTTAACAAAAGGATAT [GTGCAC_site9478] | 8.76
8 | AAAAAAAAAAAAAGTGCACACATAAAAATATGATCT [CACACA_site8090] | 11.2
9 | AATTTTTTTTTTTTTTTTTTTTATATATGTGTGTGT [XGTACX_negctrl_site129] | 7.29
10 | ATATATATATATATATGTACATATATTTGTAATGTC [XGTACX_site8074] | 9.37
11 | ATTTTTTTTTTTTTTATTCCCCTTTCGAAAAAAACC [CACACA_negctrl_site1139] | 7.18
12 | AAAAAAAATTATGAAGTGCATTAGTGAATTTGATTG | 9.16
13 | AAAAAACGCACTCGTACACACATATTTTCTTTCTAA [CACACA_site3089] | 8.76
14 | TATATATATAAAAGTTGTACAGTGTTTTATATAGTT [XGTACX_site7085] | 8.13
15 | AACACATACATATATGCACACATTTTATTCCATTAT [CACACA_site2834] | 8.05
16 | ATATCAAATAATTTAGTGCACTTTTTTTTTTCTTTT [GTGCAC_site9629] | 10.4
17 | TATACAGATAAATACACACACACATATATATATATA [CACACA_site4845] | 9.39
18 | CGCACCCACAGACACACACACACATATATATATATA [CACACA_site2202] | 9.47
19 | TTTTTTTTTATAAATACACACGTACGGGTGCATAAC [CACACA_site8444] | 11.3
20 | GTATTATATATATAGGTGCATATATATATATAAATA [GTGCAC_site9787] | 10.8
21 | TTATTTATTTATTCATGTACGTGTATTTTTTAAAAA [XGTACX_site7915] | 7.28
22 | AATAAATACTAAATGGTGCAAAATTTTTTAACACTG | 10.7
23 | TTATATAGGCAGATGGTGCATCTATTTATAAGCAAC | 10.7
24 | GAATAAAGGAGAGGCACACATATATATATATATATA [CACACA_site2452] | 9.61

Row | Sequence | gcPBM binding intensity (ln)
25 | TAAAATATTATAAAATGTACAAAACATATAAATATA [XGTACX_site5315] | 6.8
26 | AAAAAAAAAAAAGATACACACAAAAATGGATATATA [CACACA_site7069] | 6.77
27 | TTATATGGCTCCATTTGTACGCATCCATGTTTTTAT [XGTACX_site6590] | 6.99
28 | ATGCAAAATAAAGAAGCACACAAAAATGAAATATAT [CACACA_site9217] | 7.2
29 | AAAAAAAAAAAAAAAGTGCACAGTCGTTTTAAAAAA [GTGCAC_site9848] | 10.7
30 | GAATGTCTAATTTTGATGCACACTTTTGTGCAATTA [CACACA_site2902] | 8.6
31 | TAGGGATTATACCACACACACATACACATAAATATA [CACACA_site3178] | 7.08
32 | TGTAGTCTGGAGAAAAGTACACAGTATCTGGTAGCT [XGTACX_site2012] | 6.95
33 | ATTAAATGCACATATACACACACCCAATTTTAAGTT [CACACA_site3049] | 7.4
34 | AGGTAGAAAAAAGACACACACATTAGATATTTATAT [CACACA_site6313] | 6.87
35 | TTTTTTTTTTTTCACGTGCACTATACATATAAGTAA | 10.5
36 | AGTATAAATAAATCATAAACATATATATATATATAT [GTGCAC_negctrl_site356] | 9.25
37 | TTTTTATTTTTTTATTTCTTATCAAATAAAATATAT [XGTACX_negctrl_site537] | 6.84
38 | CATTAACATTTTATTACACACAATAATTTATAAGTA [CACACA_site4083] | 7.06
39 | TTTTTATAATAAAAAAATATAACTATATTAAGCCAC [CACACA_negctrl_site555] | 7.1
40 | TATTAACTCAATAGCGCACACTTTTAATATTTTATA [CACACA_site4973] | 7.33
41 | CAATTAAACAATTAAACATGCAAAATGATATAATAA [TGCATGCA_site240] | 6.79
42 | CATAATATATATTGAGCATGCTACTATTGTTAGAAA [TGCATGCA_site740] | 6.93
43 | ATGGATTATACGTGCACACATATATACAAATAAATA [CACACA_site640] | 10.5
44 | TATTAATTATAAGATGCATGTGCAAAAATATGTTCC [TGCATGCA_site51] | 7.6
45 | AAAAAGAACACAAAAAGTACAAAAATTATAATGATA [XGTACX_site2676] | 6.98
46 | ATATATATATATTTATGTACATATATTTTTTTTTTT [XGTACX_site8558] | 8.71
47 | AACAAGTTGCATGGTGCACACATGTATATATATCTA [CACACA_site2548] | 11.6
48 | ATCAAAATTGTCATTACACACCTTTATTTTTATAAT [CACACA_site5071] | 7.12

Row | Sequence | gcPBM binding intensity (ln)
49 | GTGTTGGGAAAAGGCATGCACTTTTTTTTTTTTTTT | 9.34
50 | TTTATTTTAAAATATAGTACGCAAATAAAAATAAAT [XGTACX_site7783] | 7.33
51 | TAATATATATATATGGTGCATTTAATTTATATATAA | 10.8
52 | TAAGAAATAAATAGTACACACATAGACACCCACCGA [CACACA_site1516] | 7.3
53 | CACCCTTTGTTTTAGAGTACATATGTATATACGTAA [XGTACX_site7964] | 7.53
54 | TTTTTTTTTATAAGGTGTACGTAAAATGTGTAGGTC [XGTACX_site3585] | 8.36
55 | GAATTATAAATTATAGTGCATAAAATTATGGCATAA [GTGCAC_site9938] | 8.52
56 | ATAATAAAAAAAATTAGTACATATATAAATATAAAT [XGTACX_site1937] | 6.85
57 | ACATATATATATATATATAATATTTTATATTTATTA [CACACA_negctrl_site713] | 7.49
58 | GATAAATAATAATAAGGTACACATAAAATATTCCTT [XGTACX_site2963] | 6.86
59 | ACAAGCTTTCATAAGGTGCAATGATTTAACAAAAAA [GTGCAC_site9726] | 10.1
60 | AAAATATAATATATTGCACACAAAAAGTGAATTATT [CACACA_site8489] | 6.95
61 | ATTAGTTTACACATATGTACATATATTACAACAAAA [XGTACX_site275] | 7.34
62 | ATATAATAAATGTAGGTGCATAAAAATATTTTGTTA [GTGCAC_site9780] | 10
63 | TATATATATATATGGGTGCATTTTTTTGTCCATGTA [GTGCAC_site9868] | 10.7
64 | TTTGAGTGCACATACACACAGACATACATTTAAATA [CACACA_site3403] | 11.9
65 | AATATATTTTTTTTTTGTACATATTGTAAAATAATA [XGTACX_site6805] | 6.99
66 | CCAGTGTGCACCTTGCGTACATATTAAATTAATTAA [XGTACX_site3729] | 12.2
67 | TTTTTATTAATAGATATAAATATATAATATGAATGT [TGCATGCA_negctrl_site309] | 7.04
68 | ATTTTTTTTTTTTTTTTTTGGTTTTCTTTAGGAGTT [CACACA_negctrl_site1258] | 6.9
69 | TTATTTTTATTATAAATTATAAAATATAAATAAATA [GTGCAC_negctrl_site616] | 6.79
70 | CTTTGTAGTATATTAACACACAACTGTTTATAATAT [CACACA_site6038] | 7.05
71 | GTTATAAATGCATATACACACATACGTACATACATA [CACACA_site7655] | 7.4
72 | GAAAATTTAAAAAGAGTGCATTATATGTTTGAATAT [GTGCAC_site9564] | 9.18

Row | Sequence | gcPBM binding intensity (ln)
73 | TTTTTTTTTGGGGGTGCATGCAAGACATATATTTAA [TGCATGCA_site228] | 11.6
74 | AGGTAGAAAAAAGACACACACATTATGTATATATAT [CACACA_site377] | 7.6
75 | GGACTTAAATAAAATGGTACAGAATTTATATATATT [XGTACX_site8214] | 6.83
76 | TTTTATTTATCTAATTGTACTCATTCTTTTTTGATG [XGTACX_site2876] | 6.88
77 | ATAAAAAAAAAATAATGTACTTATATATATATATAT [XGTACX_site8282] | 9.32
78 | TTTTATTTCTTTGCACCATTTTAAATACAAACAAAT [CACACA_negctrl_site1553] | 10.7
79 | TATTTATGCACGCGTGCACACACATATGAAAAAAGG [CACACA_site9090] | 10.4
80 | CTTATAAGAATACTAGTGCACATAATTTAACGAAAA | 10.6
81 | AAAAATAAGATATATACACACATATAAATATAAATA [CACACA_site7396] | 6.82
82 | GTCCTTCATCATATTTAACACACAGAGAAAAAGCGG [CACACA_site7979] | 7.68
83 | ATTTTTTTTTTTTTATGTACATATAGGTGCAAATCA [XGTACX_site6748] | 11.4
84 | TCATATATATTATACACACACATATATAAATATATA [CACACA_site967] | 7.03
85 | AAGAAAATATAAAATGCACACTATAAATTGTATATA [CACACA_site7928] | 7.84
86 | CACGCGCACCAACACACACACACACCCATATATATA [CACACA_site2204] | 10.6
87 | AAAAAAAATTATATATGTACTTATTAATCCTTATAT [XGTACX_site1389] | 6.86
88 | TTTCTATATAGATTTGCACACATAAAAATGCTTATA [CACACA_site2390] | 7.18
89 | TGTTGTATATCTCTATATAGCTATATTGTATATATA [TGCATGCA_negctrl_site323] | 6.97
90 | TCTATATAATACCAATGTACATAGTTTTAAGCATAA [XGTACX_site1889] | 6.93
91 | AAAAAAAAAAAGTGCACACATAAAAATATGATCTAA [CACACA_site572] | 11.5
92 | AAAATTAAAAAAATAAATACATTATATAATTAAAAA [CACACA_negctrl_site1426] | 6.77
93 | TGAGTATATATAAATACACACCAAATGTTAATATAT [CACACA_site5022] | 6.8
94 | TATATATGGGTAACCTTTTTTTTTTTTTTTCGAACA [CACACA_negctrl_site1303] | 6.8
